Results filed as inconclusive are left out. Entries that show only a call come without a potency. Values without a mark were called inactive. The source made the active and inactive calls. The call rests on the fitted dose curve; in most records, active means well fitted inhibition curve with a large enough effect in the repeat runs; inconclusive means weak or mixed curves; inactive means no such curve, though single readings can be large or run the other way.
target: Cytochrome P450 2C19 (Homo sapiens) (UniProt P33261); experiment: Cytochrome P450 Family 2 Subfamily C Member 19 (CYP2C19) small molecule antagonists: luciferase reporter qHTS assay (AID 1671197); settings: P450-Glo CYP2C19 enzyme, luciferin luminescence, 1 h; series mostly up to 115 µM; further: nearly all actives have a fitted effect of over 65% in size
Sequence (P33261 whole entry, looked up): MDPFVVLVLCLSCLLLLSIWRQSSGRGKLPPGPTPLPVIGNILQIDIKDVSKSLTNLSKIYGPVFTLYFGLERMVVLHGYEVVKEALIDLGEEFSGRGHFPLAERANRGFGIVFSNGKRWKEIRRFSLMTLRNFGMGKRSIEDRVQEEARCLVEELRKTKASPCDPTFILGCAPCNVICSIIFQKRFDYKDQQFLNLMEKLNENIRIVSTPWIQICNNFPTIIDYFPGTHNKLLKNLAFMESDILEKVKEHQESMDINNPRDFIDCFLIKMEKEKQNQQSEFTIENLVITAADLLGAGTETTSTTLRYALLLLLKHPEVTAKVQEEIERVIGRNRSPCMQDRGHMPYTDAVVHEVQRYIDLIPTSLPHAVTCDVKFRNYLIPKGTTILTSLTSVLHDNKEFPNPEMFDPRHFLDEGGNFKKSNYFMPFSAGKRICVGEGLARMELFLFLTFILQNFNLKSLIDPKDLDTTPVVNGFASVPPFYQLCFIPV
Excerpt: National Center for Advancing Translational Sciences [NCATS]
U.S. Environmental Protection Agency [EPA]
National Institutes of Environmental Health Sciences [NIEHS]
National Toxicology Program [NTP]
U.S. Food and Drug Administration [FDA]
Cytochrome P450 (CYP) enzymes are membrane-bound hemeproteins that play a key role in metabolism of drugs and xenobiotics. Evaluation of the effect of chemicals on CYP isozymes is useful to minimize the adverse drug reactions and toxicities in drug development process. Tox21 chemicals were tested for their effect on CYP enzyme activities by using P450-Glo (TM) screening systems (Promega Corporation, Madison, WI). These systems provide a luminescent method containing proluciferin substrates and are converted to luciferin products by CYP isozymes. The luciferin products formed are detected with a luciferin detection reagent, and the amount of light produced is proportional to CYP activity. P450-Glo (TM) CYP2C19 screening system (Catalog. No. V9880) was used to detect the compounds that interfere in CYP2C19 activity. The positive control compound used for CYP2C19 assay is ketoconazole (Sigma-Aldrich, St. Louis, MO).
Tox21 Assay Protocol Summary:
Two ul of enzyme-substrate mix was dispensed into medium binding white/solid 1536-well plates (Greiner Bio-One North America Inc., Monroe, NC) using a BioRaptr Flying Reagent Dispenser (FRD, Beckman Coulter, Brea, CA). Compounds dissolved in DMSO and positive control (ketoconazole) were transferred to the assay plates at 23 nl using a Pintool station (Wako, San Diego, CA). The assay plates were incubated at room temperature for 10 min. Then 2 ul of NADPH regeneration solution was added to each well of the assay plates using an FRD and incubated at 37C for 1 h. The reaction was stopped by adding 4 ul of detection reagent using an FRD and after 20 min incubation at room temperature the luminescence signal was measured using a ViewLux plate reader (Perkin Elmer, Shelton, CT). Data were expressed as relative luminescence units.
Potency means the concentration at half of the fitted maximal effect.

Row | Compound | Potency | activity change, negative = inhibition
1 | C[N+]1(C)CCCCC1 | inactive | 
2 | Oc1ccc(Cc2ccc(O)cc2)cc1 | inactive | 
3 | CN(C)C1CCCCC1 | inactive | 
4 | O=P(O)(O)c1ccccc1 | inactive | 
5 | O=C(NC(O)C(Cl)(Cl)Cl)NC(O)C(Cl)(Cl)Cl (stereo not given) | inactive | 
6 | CS(=O)(=O)c1ccc(C(=O)C2C(=O)CCCC2=O)c(Cl)c1COCC(F)(F)F | inactive | 
7 | CCN(CCO)CCn1c(Cc2ccccc2)nc2c1c(=O)n(C)c(=O)n2C | inactive | 
8 | CC(Cc1ccccc1)NCCn1cnc2c1c(=O)n(C)c(=O)n2C (stereo not given) | 78.7 µM (active) | 
9 | [P]#[In] | inactive | 
10 | C[C@H](CN1CCOCC1)C(C(=O)N1CCCC1)(c1ccccc1)c1ccccc1 | 96.9 µM (active) | 
11 | C=C1C[C@@H]2[C@H](CC[C@]3(C)C(=O)CC[C@@H]23)[C@@]2(C)C=CC(=O)C=C12 | 4.36 µM (active) | 
12 | C=C1CC[C@@]2(O)[C@H]3Cc4ccc(O)c5c4[C@@]2(CCN3CC2CC2)[C@H]1O5 | inactive | 
13 | ClC1=C(Cl)C2(Cl)C(CBr)CC1(Cl)C2(Cl)Cl (stereo not given) | inactive | 
14 | Cc1cccc2sc3nncn3c12 | inactive | 
15 | CCC(CC)(CNC(=O)CCCO)c1cccc(OC)c1 | 7.76 µM (active) | 
16 | CCc1cc(OC)c(C[C@H](C)N)cc1OC | inactive | 
17 | ClC(Cl)(Cl)Cl | inactive | 
18 | COc1cc(CCN)cc(OC)c1OC | inactive | 
19 | O=C1CCCCC1Cl (stereo not given) | 40.4 µM (active) | 
20 | C=CCc1cc(OC)c2c(c1)OCO2 | 59 µM (active) | 

Row | Compound | Potency | activity change, negative = inhibition
21 | ClCC1CO1 (stereo not given) | 24.3 µM (active) | 
22 | CCN(CCO)CCO | inactive | 
23 | CCN1CCCC1CNC(=O)C(O)(c1ccccc1)c1ccccc1 (stereo not given) | inactive | 
24 | CNC(=O)NC(O)C(Cl)(Cl)Cl (stereo not given) | inactive | 
25 | CCC(C)C(C)(COC(N)=O)COC(N)=O (stereo not given) | inactive | 
26 | COc1cccc(C=O)c1 | inactive | 
27 | CCCCCCC(=O)CCCCCC/C=C/C[C@@H](O)[C@H](O)[C@@](N)(CO)C(=O)O |  | 14.2% [at 23.6 µM]
28 | Clc1nc(Cl)nc(Nc2ccccc2Cl)n1 | 79.6 µM (active) | 
29 | C[C@H](N)C(=O)c1ccccc1 | 47.3 µM (active) | 
30 | O=C(Cl)C(Cl)Cl | inactive | 
31 | COP(=O)(O)OC | 18.5 µM (active) | 
32 | CN1COCN(Cc2cnc(Cl)s2)/C1=N\[N+](=O)[O-] | inactive | 
33 | OCC(Cl)CCl (stereo not given) | 70.1 µM (active) | 
34 | CCC(C(N)=O)N1CCCC1=O (stereo not given) | inactive | 
35 | CCOc1cc(OP(=S)(OC)OC)nc(CC)n1 | 35.6 µM (active) | 
36 | NC(=O)OCCCc1ccccc1 | inactive | 
37 | NCCOS(=O)(=O)O | inactive | 
38 | C#CCOC(=O)/C=C(C)/C=C/CC(C)CCCC(C)C (stereo not given) | 79.6 µM (active) | 
39 | CCCOC(=O)c1cncn1C(C)c1ccccc1 (stereo not given) | 2.45 µM (active) | 
40 | CCC(=O)c1ccc(Cl)cc1 | inactive | 

From PubChem BioAssay (Tox21)
